According to the supplement of paper PMC10849652:
Targets with a hit are over-represented here; the source holds about 7,900 in all. About 0.6% of all pairs of compound and target were hits.

Columns and labels:
Assay in all cases: log2 fold change, soluble protein after heating vs DMSO (PISA); higher = thermal stabilisation; K562 cells, 10 uM, 30 min; active = over 0.2 and 3.5 SD of the protein, either way, in both replicates (recomputed)
[1] = compound: CN1CCN(CCOc2cc(OC3CCOCC3)c3c(Nc4c(Cl)ccc5c4OCO5)ncnc3c2)CC1 [saracatinib]
Summary of the method: (§1)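 K562 cells at 2×10^6 cells/mL were treated for 30 min with 10 μM compound, and aliquots were heated for 3 min over 48°C-58°C before pooling. Extraction used PBS with 0.5% NP-40 at 4°C, and soluble protein was the supernatant after 21,000xg for 90 min, measured by TMTpro 16plex LC-MS/MS with channel sums equalised. Thermal stability values, relative to control samples and from duplicates, are log2 fold changes.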

[2] = compound: CN1CCN(c2nc(C3=C(c4c[nH]c5ccccc45)C(=O)NC3=O)c3ccccc3n2)CC1 [sotrastaurin]
Summary of the method: as §1

[3] = compound: CN1CC[C@H](c2c(O)cc(O)c3c(=O)cc(-c4ccccc4Cl)oc23)[C@H](O)C1 [alvocidib]
Summary of the method: as §1

[4] = compound: CN1CCc2c(c3ccccc3n2Cc2ccc(C(=O)NO)cc2)C1 [Tubastatin A]
Summary of the method: as §1

[5] = compound: CNC(=O)C1=CC=CC=C1NC2=NC(=NC=C2Cl)NC3=C(C=C(C=C3)N4CCOCC4)OC
Summary of the method: as §1

[6] = compound: CNC(=O)c1ccc(Nc2ncc(C(F)(F)F)c(NCc3nccnc3N(C)S(C)(=O)=O)n2)cc1 [defactinib]
Summary of the method: as §1

[7] = compound: CNCc1ccc(-c2[nH]c3cc(F)cc4c3c2CCNC4=O)cc1 [rucaparib]
Summary of the method: as §1

[8] = compound: CNc1nc(-c2ccc3c(N)n[nH]c3c2)cc(N2C[C@@H](C(=O)NC3CCCCC3)CC[C@H]2C)n1
Summary of the method: as §1

[9] = compound: COC(=O)N[C@@H](C)CNc1nccc(-c2cn(C(C)C)nc2-c2cc(Cl)cc(NS(C)(=O)=O)c2F)n1 [encorafenib]
Summary of the method: as §1

[10] = compound: COC(=O)[C@H](CCSC)NC(=O)C1=C(C=C(C=C1)NC[C@H](CS)N)C2=CC=CC=C2
Summary of the method: as §1

[11] = compound: COC1=CC=C(C=C1)CN2C=CC3=C2C=C(C=C3)C(=O)NO
Summary of the method: as §1

[12] = compound: CON(C)C(=O)N1N=C(c2cc(F)ccc2F)S[C@@]1(CCCN)c1ccccc1 [filanesib]
Summary of the method: as §1

[13] = compound: CO[C@H]1C[C@@H]2CC[C@@H](C)[C@@](O)(O2)C(=O)C(=O)N2CCCC[C@H]2C(=O)O[C@H]([C@H](C)C[C@@H]2CC[C@H](n3cnnn3)[C@H](OC)C2)CC(=O)[C@H](C)/C=C(\C)[C@@H](O)[C@@H](OC)C(=O)[C@H](C)C[C@H](C)/C=C/C=C/C=C/1C [zotarolimus]
Summary of the method: as §1

[14] = compound: COc1cc(C(=O)O)ccc1NC(=O)[C@@H]1N[C@@H](CC(C)(C)C)[C@](C#N)(c2ccc(Cl)cc2F)[C@H]1c1cccc(Cl)c1F [idasanutlin]
Summary of the method: as §1

[15] = compound: COc1cc(Nc2ncc3c(n2)-c2ccc(Cl)cc2C(c2c(F)cccc2OC)=NC3)ccc1C(=O)O [alisertib]
Summary of the method: as §1

[16] = compound: COc1cc2nc(-c3cc(F)ccc3O)nc(N[C@@H]3CNC[C@H]3C(C)(C)O)c2cc1OC
Summary of the method: as §1

[17] = compound: COc1cc2ncnc(Nc3ccc(F)c(Cl)c3)c2cc1OCCCN1CCOCC1 [gefitinib]
Summary of the method: as §1

[18] = compound: COc1cccc2cc(-c3nc([C@H]4CC[C@H](C(=O)O)CC4)n4ncnc(N)c34)[nH]c12
Summary of the method: as §1

[19] = compound: CS(=O)(=O)CCNCc1ccc(-c2ccc3ncnc(Nc4ccc(OCc5cccc(F)c5)c(Cl)c4)c3c2)o1 [lapatinib]
Summary of the method: as §1

[20] = compound: CS(=O)(=O)N1CCN(Cc2cc3nc(-c4cccc5[nH]ncc45)nc(N4CCOCC4)c3s2)CC1 [pictilisib]
Summary of the method: as §1

Measured: log2 fold change

SETD3 (UniProt Q86TU7)
Sequence of UniProt Q86TU7 (Q86TU7 whole entry, looked up): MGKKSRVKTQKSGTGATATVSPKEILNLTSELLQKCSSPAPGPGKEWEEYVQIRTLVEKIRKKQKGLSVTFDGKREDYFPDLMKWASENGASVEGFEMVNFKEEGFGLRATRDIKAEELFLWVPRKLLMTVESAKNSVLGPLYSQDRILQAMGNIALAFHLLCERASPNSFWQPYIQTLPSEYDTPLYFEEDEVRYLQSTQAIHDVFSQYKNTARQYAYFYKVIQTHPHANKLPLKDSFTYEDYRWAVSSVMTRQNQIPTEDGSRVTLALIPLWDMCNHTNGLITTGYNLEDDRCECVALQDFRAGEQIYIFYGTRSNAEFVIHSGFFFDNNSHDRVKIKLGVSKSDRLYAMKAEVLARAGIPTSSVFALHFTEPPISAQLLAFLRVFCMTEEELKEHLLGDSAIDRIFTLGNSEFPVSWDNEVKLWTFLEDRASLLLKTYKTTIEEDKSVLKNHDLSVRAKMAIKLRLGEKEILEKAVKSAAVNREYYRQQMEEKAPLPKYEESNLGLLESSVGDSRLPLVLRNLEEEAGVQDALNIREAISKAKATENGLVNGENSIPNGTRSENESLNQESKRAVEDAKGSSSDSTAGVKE
inactive: [1] 0.008 | [2] 0.012 | [3] -0.071 | [4] -0.056 | [5] 0.014 | [6] -0.004 | [7] 0.022 | [8] 0.032 | [9] -0.009 | [10] 0 | [12] -0.132 | [13] 0.009 | [14] -0.086 | [15] -0.022 | [16] 0.052 | [17] 0.017 | [18] 0.048 | [19] -0.013 | [20] 0.03
active: [11] -0.254

SDHC (UniProt Q99643)
Sequence of UniProt Q99643 (Q99643 whole entry, looked up): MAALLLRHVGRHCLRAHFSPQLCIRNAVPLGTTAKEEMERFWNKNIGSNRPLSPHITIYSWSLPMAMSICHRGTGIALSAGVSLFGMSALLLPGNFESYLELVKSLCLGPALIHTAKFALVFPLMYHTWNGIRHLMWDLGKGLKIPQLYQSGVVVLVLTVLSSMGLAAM
inactive: [1] 0.074 | [2] -0.201 | [3] -0.006 | [4] -0.134 | [5] 0.04 | [6] -0.062 | [7] -0.012 | [8] -0.159 | [9] 0.029 | [10] 0.159 | [11] 0.088 | [12] 0.088 | [13] 0.094 | [14] -0.238 | [15] 0.023 | [16] -0.107 | [17] 0.042 | [18] 0.04 | [19] -0.081 | [20] -0.006

RABGGTA (UniProt Q92696)
Sequence of UniProt Q92696 (Q92696 whole entry, looked up): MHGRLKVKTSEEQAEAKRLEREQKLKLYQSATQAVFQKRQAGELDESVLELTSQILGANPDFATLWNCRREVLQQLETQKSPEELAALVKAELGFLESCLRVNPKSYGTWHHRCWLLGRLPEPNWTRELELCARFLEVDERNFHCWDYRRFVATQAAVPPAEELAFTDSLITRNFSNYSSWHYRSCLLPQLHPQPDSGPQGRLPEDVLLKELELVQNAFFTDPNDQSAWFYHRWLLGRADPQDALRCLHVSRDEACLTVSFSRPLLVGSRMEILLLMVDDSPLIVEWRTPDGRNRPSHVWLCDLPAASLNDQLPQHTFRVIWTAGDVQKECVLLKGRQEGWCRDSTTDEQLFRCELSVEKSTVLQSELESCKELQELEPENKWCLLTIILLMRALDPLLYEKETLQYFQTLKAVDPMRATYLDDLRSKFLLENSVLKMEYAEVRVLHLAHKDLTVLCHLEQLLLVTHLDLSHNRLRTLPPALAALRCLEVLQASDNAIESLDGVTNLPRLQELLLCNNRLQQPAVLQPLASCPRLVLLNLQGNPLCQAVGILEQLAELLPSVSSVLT
inactive: [1] 0.013 | [2] 0.102 | [3] -0.079 | [4] -0.044 | [5] -0.034 | [6] -0.034 | [7] -0.015 | [8] 0.001 | [9] 0.004 | [10] -0.024 | [11] 0.019 | [12] -0.013 | [13] 0.022 | [14] -0.019 | [15] 0.016 | [16] -0.007 | [17] 0.041 | [18] 0.017 | [19] 0.002 | [20] 0.067

RANBP2 (UniProt P49792)
active: [11] 0.334
inactive: [1] -0.011 | [2] -0.06 | [3] -0.079 | [4] -0.016 | [5] 0.886 | [6] -0.009 | [7] -0.028 | [8] -0.016 | [9] -0.045 | [10] -0.03 | [12] -0.048 | [13] 0.029 | [14] -0.005 | [15] 0.079 | [16] 0.044 | [17] 0.05 | [18] -0.097 | [19] -0.07 | [20] -0.002

RECQL (UniProt P46063)
Sequence of UniProt P46063 (P46063 whole entry, looked up): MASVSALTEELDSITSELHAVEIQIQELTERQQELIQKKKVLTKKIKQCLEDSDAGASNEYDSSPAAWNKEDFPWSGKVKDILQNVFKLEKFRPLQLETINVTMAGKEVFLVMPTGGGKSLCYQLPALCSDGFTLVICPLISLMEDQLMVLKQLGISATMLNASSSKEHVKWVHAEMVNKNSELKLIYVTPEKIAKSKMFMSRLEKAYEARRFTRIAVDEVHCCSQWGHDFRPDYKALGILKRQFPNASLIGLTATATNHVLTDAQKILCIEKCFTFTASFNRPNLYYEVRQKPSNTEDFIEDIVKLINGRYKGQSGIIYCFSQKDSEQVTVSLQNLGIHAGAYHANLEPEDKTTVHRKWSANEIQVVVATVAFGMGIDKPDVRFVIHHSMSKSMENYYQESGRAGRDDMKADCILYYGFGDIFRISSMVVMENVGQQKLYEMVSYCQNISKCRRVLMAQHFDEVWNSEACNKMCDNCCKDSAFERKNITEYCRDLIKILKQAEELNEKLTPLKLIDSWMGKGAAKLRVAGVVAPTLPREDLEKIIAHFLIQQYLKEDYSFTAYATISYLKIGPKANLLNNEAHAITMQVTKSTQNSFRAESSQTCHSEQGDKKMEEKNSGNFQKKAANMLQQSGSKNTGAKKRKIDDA
inactive: [1] 0.053 | [2] -0.012 | [3] -0.073 | [4] 0.021 | [5] 0.061 | [6] -0.071 | [7] -0.002 | [8] -0.013 | [9] 0.026 | [10] -0.026 | [11] 0.022 | [12] -0.091 | [13] 0.035 | [14] -0.056 | [15] -0.061 | [16] -0.038 | [17] -0.004 | [18] 0.031 | [19] 0.043 | [20] 0.024

RPS6KA1 isoform 2 (UniProt Q15418)
Sequence of UniProt Q15418 (Q15418 whole entry, looked up): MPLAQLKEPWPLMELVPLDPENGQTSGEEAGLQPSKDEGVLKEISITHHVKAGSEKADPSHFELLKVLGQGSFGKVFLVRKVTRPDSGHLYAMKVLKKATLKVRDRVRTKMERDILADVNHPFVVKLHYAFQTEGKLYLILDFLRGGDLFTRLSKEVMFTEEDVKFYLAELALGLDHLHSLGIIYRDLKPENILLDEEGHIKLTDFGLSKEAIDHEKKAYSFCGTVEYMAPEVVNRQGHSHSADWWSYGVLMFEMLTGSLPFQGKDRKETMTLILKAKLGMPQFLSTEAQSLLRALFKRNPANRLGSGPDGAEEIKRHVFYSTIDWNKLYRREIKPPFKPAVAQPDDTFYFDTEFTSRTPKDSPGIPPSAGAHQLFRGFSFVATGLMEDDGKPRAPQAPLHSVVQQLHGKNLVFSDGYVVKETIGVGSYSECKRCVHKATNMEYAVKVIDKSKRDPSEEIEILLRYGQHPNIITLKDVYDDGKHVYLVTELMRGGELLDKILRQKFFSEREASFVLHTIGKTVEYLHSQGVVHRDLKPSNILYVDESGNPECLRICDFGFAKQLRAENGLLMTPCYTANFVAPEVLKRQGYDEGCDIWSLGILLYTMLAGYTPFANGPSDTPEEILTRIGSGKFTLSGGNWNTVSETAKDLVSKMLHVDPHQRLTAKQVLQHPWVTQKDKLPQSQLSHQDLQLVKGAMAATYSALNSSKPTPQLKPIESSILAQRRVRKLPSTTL
inactive: [1] 0.02 | [2] -0.067 | [3] -0.012 | [4] 0.005 | [5] -0.088 | [6] -0.258 | [7] -0.108 | [8] -0.101 | [9] -0.018 | [10] -0.015 | [11] 0.087 | [12] -0.022 | [13] 0.025 | [14] -0.016 | [15] -0.01 | [16] -0.202 | [17] -0.062 | [18] 0 | [19] 0.013 | [20] -0.053

RAC1 (UniProt P63000)
active: [11] 0.474
inactive: [1] 0.097 | [2] -0.041 | [3] -0.031 | [4] 0.057 | [5] -0.009 | [6] -0.012 | [7] 0.075 | [8] 0.043 | [9] -0.064 | [10] -0.037 | [12] -0.118 | [13] 0.044 | [14] 0.003 | [15] -0.066 | [16] 0.02 | [17] 0.039 | [18] 0.006 | [19] 0.004 | [20] -0.094

SART3, A0A499FI31
active: [3] -0.291 | [6] -0.448
inactive: [1] -0.011 | [2] -0.13 | [4] 0.035 | [5] 0.021 | [7] -0.156 | [8] -0.041 | [9] 0.025 | [10] 0.001 | [11] 0.059 | [12] -0.036 | [13] 0.054 | [14] -0.044 | [15] -0.042 | [16] -0.192 | [17] -0.019 | [18] -0.019 | [19] 0.016 | [20] -0.083

SASH1 (UniProt O94885)
inactive: [1] -0.081 | [2] -0.043 | [3] -0.035 | [4] 0.04 | [5] -0.019 | [6] -0.064 | [7] 0.03 | [8] -0.015 | [9] 0.013 | [10] -0.022 | [11] -0.059 | [12] -0.074 | [13] -0.04 | [14] -0.05 | [15] 0.009 | [16] -0.161 | [17] 0.015 | [18] -0.015 | [19] -0.013 | [20] 0.073

RAVER1 (UniProt E9PAU2)
inactive: [1] -0.086 | [2] -0.376 | [3] -0.624 | [4] 0.413 | [5] -0.069 | [6] -0.322 | [7] -0.186 | [8] -0.087 | [9] 0.105 | [10] -0.065 | [11] 0.032 | [12] -0.244 | [13] 0.258 | [14] 0.024 | [15] 0.372 | [16] -0.898 | [17] 0.082 | [18] -0.099 | [19] 0.049 | [20] -0.002

RIC8A isoform 3 (UniProt Q9NPQ8)
Sequence of UniProt Q9NPQ8 (Q9NPQ8 whole entry, looked up): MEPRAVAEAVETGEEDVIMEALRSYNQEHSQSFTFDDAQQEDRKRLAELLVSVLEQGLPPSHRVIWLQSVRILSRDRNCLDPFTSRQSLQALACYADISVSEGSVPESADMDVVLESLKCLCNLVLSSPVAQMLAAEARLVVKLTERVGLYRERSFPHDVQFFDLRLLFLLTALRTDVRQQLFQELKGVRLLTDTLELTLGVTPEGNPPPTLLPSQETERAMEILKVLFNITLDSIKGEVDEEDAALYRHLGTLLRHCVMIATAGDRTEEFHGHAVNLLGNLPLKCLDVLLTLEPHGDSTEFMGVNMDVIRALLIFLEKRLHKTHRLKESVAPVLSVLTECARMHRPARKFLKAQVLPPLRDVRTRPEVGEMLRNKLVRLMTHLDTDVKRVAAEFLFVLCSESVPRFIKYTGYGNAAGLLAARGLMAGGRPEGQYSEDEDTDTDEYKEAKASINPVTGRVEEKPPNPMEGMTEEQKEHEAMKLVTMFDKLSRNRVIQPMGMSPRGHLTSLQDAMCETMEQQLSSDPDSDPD
inactive: [1] 0.008 | [2] -0.223 | [3] -0.157 | [4] 0.108 | [5] -0.096 | [6] -0.175 | [7] 0.198 | [8] -0.087 | [9] 0.287 | [10] -0.12 | [11] -0.007 | [12] -0.046 | [13] -0.058 | [14] -0.032 | [15] 0.159 | [16] -0.095 | [17] 0.043 | [18] 0.009 | [19] 0.001 | [20] -0.002

SHCBP1 (UniProt Q8NEM2)
Sequence of UniProt Q8NEM2 (Q8NEM2 whole entry, looked up): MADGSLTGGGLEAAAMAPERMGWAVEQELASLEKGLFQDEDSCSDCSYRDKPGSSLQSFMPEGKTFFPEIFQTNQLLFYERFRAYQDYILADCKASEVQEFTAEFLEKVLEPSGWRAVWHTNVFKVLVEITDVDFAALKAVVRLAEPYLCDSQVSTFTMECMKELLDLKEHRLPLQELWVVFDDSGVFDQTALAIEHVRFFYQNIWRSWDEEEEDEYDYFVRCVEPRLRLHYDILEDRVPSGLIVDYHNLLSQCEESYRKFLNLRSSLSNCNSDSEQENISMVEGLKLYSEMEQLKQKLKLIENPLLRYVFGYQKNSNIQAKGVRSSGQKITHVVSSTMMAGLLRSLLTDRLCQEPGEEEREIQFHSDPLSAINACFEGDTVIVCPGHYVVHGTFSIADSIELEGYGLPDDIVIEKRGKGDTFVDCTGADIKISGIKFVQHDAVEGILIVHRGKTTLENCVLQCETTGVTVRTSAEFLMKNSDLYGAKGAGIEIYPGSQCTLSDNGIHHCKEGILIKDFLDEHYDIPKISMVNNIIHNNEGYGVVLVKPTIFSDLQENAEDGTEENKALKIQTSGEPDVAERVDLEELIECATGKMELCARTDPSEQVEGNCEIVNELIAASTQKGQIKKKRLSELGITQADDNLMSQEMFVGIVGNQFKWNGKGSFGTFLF
inactive: [1] -0.044 | [2] 0.017 | [3] -0.07 | [4] 0.174 | [5] -0.061 | [6] -0.194 | [7] -0.104 | [8] -0.081 | [9] 0.149 | [10] -0.018 | [11] -0.014 | [12] 0.059 | [13] 0.103 | [14] -0.023 | [15] 0.134 | [16] 0.102 | [17] 0 | [18] -0.056 | [19] -0.13 | [20] -0.057

SLBP (UniProt Q14493)
Sequence of UniProt Q14493 (Q14493 whole entry, looked up): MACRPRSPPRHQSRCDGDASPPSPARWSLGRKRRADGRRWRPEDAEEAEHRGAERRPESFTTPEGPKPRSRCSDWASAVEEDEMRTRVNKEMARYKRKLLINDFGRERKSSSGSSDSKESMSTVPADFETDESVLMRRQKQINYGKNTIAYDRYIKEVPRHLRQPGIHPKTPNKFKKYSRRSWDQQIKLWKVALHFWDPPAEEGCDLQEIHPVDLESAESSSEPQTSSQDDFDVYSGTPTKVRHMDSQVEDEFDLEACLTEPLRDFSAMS
inactive: [1] -0.083 | [2] -0.077 | [3] -0.091 | [4] 0.117 | [5] 0.113 | [6] -0.128 | [7] -0.158 | [8] 0.02 | [9] 0.113 | [10] 0 | [11] -0.148 | [12] -0.035 | [13] 0.112 | [14] 0.224 | [15] -0.152 | [16] -0.199 | [17] 0.034 | [18] 0.077 | [19] 0.004 | [20] 0.05

RCN3 (UniProt Q96D15)
Sequence of UniProt Q96D15 (Q96D15 whole entry, looked up): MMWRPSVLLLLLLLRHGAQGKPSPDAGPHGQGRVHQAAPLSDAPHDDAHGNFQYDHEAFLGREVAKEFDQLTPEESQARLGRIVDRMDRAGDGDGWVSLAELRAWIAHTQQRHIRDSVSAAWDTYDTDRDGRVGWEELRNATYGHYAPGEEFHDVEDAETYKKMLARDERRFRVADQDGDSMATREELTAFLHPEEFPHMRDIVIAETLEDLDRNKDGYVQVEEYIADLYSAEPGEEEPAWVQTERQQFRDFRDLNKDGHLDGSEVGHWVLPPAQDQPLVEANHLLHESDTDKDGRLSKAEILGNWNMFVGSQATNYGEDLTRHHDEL
inactive: [1] 0.033 | [2] 0.107 | [3] -0.133 | [4] 0.153 | [5] -0.076 | [6] 0.096 | [7] 0.038 | [8] -0.309 | [9] 0.054 | [10] 0.087 | [11] -0.065 | [12] 0.054 | [13] -0.068 | [14] -0.122 | [15] 0 | [16] 0.043 | [17] 0 | [18] 0.132 | [19] -0.025 | [20] 0.087

SCPEP1 (UniProt Q9HB40)
Sequence of UniProt Q9HB40 (Q9HB40 whole entry, looked up): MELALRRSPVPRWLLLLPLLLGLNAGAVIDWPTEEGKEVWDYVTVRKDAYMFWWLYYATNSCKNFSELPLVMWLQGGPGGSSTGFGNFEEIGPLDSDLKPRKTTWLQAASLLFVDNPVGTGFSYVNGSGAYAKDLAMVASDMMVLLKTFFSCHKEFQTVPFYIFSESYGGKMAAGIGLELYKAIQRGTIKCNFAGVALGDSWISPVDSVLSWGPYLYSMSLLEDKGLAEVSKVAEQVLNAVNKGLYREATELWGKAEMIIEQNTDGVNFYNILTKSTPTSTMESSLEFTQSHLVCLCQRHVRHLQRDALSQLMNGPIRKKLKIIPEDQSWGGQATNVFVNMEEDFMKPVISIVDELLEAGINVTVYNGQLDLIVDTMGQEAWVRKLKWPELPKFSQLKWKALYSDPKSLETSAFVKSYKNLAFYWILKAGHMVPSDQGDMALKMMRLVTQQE
inactive: [1] -0.029 | [2] 0.031 | [3] -0.009 | [4] -0.012 | [5] 0.021 | [6] 0.005 | [7] 0.064 | [8] -0.022 | [9] -0.025 | [10] -0.004 | [11] 0.078 | [12] -0.082 | [13] 0.009 | [14] 0.002 | [15] 0.007 | [16] -0.058 | [17] -0.014 | [18] 0.057 | [19] -0.021 | [20] 0.096

RPS3 (UniProt P23396)
inactive: [1] -0.03 | [2] 0.031 | [3] 0.201 | [4] 0.094 | [5] 0.082 | [6] 0.208 | [7] 0.097 | [8] 0.04 | [9] 0.045 | [10] 0.002 | [11] -0.093 | [12] 0.102 | [13] -0.023 | [14] 0.055 | [15] -0.05 | [16] -0.027 | [17] -0.056 | [18] -0.149 | [19] 0.053 | [20] -0.059
